These results are taken from PubChem BioAssay AID504333 (National Center for Advancing Translational Sciences (NCATS), 2011).

The whole screen tested about 360,000 compounds, of which about 16,000 (4.4%) were called active. Not shown: some 9% with an inconclusive outcome. The list comes from a sample in which actives are over-represented; it also holds similar structures and randomly drawn compounds. Where a call stands in place of a potency, no number is given. A number with no mark means an inactive call. The call rests on the fitted dose curve; in most records, active means well fitted inhibition curve with a large enough effect; inconclusive means small, poorly fitted or top-dose-only effect; inactive means no such curve, though single readings can be large or run the other way.
Potency means the concentration at half of the fitted maximal effect.

Sequence of Bromodomain adjacent to zinc finger domain protein 2B (Homo sapiens) (Q9UIF8 whole entry, looked up, the tested form may be a part): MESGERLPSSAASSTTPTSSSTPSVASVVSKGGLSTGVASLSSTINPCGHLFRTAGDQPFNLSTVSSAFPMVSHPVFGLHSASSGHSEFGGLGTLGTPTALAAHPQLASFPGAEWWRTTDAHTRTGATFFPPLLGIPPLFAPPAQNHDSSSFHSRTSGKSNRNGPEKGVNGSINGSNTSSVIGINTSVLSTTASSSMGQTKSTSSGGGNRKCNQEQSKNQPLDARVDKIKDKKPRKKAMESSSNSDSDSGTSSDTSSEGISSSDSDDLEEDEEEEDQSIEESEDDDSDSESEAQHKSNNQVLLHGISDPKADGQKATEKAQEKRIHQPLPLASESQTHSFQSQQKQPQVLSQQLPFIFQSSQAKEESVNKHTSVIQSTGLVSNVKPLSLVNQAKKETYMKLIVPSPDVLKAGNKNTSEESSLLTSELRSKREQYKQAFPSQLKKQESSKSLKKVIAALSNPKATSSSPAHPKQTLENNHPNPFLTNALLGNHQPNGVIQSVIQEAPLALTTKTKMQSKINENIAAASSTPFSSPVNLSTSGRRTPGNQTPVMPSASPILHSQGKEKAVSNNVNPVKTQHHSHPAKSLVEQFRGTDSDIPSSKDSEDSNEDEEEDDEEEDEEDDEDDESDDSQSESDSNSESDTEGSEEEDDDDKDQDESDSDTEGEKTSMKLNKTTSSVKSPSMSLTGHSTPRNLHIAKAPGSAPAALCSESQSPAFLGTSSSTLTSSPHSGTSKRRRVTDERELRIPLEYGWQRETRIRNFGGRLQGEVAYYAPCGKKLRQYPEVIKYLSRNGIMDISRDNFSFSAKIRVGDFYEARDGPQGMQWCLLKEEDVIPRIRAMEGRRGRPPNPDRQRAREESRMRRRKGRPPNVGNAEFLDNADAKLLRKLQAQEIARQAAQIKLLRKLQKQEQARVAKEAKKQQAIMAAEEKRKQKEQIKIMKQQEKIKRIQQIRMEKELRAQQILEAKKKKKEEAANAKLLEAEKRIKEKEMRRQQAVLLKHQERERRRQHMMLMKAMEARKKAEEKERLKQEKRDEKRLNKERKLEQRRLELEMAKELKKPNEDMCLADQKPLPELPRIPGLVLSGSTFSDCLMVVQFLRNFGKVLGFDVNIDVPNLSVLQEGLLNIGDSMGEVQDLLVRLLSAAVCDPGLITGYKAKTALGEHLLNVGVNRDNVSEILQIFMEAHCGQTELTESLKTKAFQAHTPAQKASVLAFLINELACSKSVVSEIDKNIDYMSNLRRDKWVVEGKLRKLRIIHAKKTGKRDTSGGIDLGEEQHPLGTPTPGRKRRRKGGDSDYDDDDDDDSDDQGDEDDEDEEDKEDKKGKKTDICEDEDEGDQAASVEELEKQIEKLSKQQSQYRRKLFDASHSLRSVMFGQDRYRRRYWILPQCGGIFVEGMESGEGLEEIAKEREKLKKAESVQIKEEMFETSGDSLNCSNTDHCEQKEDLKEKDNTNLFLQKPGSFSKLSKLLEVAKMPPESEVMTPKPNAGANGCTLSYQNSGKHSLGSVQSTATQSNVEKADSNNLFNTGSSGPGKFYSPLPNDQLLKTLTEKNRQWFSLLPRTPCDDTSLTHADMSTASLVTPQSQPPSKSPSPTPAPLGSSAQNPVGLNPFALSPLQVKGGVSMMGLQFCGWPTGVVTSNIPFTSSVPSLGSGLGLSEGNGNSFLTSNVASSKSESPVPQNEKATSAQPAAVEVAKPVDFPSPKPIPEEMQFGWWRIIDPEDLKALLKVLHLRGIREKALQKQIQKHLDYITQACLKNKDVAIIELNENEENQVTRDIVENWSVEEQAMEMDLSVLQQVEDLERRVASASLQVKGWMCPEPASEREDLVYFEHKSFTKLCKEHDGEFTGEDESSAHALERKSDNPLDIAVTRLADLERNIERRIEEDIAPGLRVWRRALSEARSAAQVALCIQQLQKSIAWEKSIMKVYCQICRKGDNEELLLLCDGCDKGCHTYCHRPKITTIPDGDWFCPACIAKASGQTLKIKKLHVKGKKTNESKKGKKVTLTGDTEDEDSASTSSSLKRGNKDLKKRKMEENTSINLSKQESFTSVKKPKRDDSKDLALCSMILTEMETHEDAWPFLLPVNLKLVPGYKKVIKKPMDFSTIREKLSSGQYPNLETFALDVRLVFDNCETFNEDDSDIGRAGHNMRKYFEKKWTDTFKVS

This assay has as its target Bromodomain adjacent to zinc finger domain protein 2B (Homo sapiens) (UniProt Q9UIF8). Nature of the assay: qHTS Assay for Inhibitors of BAZ2B. Further: nearly all actives have a fitted effect of over 60% in size. The settings on record: AlphaScreen BAZ2B-H3K14Ac peptide displacement; series mostly up to 114 µM. An excerpt:
BAZ2B (bromodomain adjacent to zinc finger domain, 2B) belongs to a family of ubiquitously expressed bromodomain containing proteins, which biological function has not yet been elucidated. […] The interaction of BAZ2B with ISWI mediated by the BAZ1 motif has recently been described. […] The protocol is based on the AlphaScreen (PerkinElmer) displacement assay developed by NCGC [5], but uses the peptide ligand Biot-H3K14Ac, a high affinity binding partner for BAZ2B, in an AlphaScreen format. Although AlphaScreen has significant advantages with its utility in a variety of epigenetic target assays, the primary screening data provided in this deposition should be used with caution due to the prevalence of screening artifacts. The top compound concentration tested was 110uM in this assay, which increases number of actives and potential artifacts. An AlphaScreen counterscreen is highly recommended to be run against any putative actives to eliminate non-specific artifacts. Alternatively, one can use other AlphaScreen assays in PubChem to filter out promiscuous hits. Eberharter, A. et al. ACF1 improves the effectiveness of nucleosome mobilization by ISWI through PHD-histone contacts. The EMBO journal 23, 4029-4039. 2004. PMID: 15457208 [2] Jones, M.H. et al. A novel family of bromodomain genes. Genomics 63, 40-45. 2000. PMID: 10662543 [3] Yasgar, et al. Compound Management for Quantitative High-Throughput Screening. JALA. 2008 Apr;13(2):79-89. PMID: 18496600 [4] Inglese, et al. Quantitative high-throughput screening: a titration-based approach that efficiently identifies biological activities in large chemical libraries. Proc Natl Acad Sci. 1;103(31):11473-8. 2006. PMID: 16864780 [5] Quinn et al. A chemiluminescence-based method for identification of histone lysine methyltransferase inhibitors. Mol Biosyst 6(5): 782-8. 2010. PMID: 20567762 [6] Baell,Holloway. New substructure filters for removal of pan assay interference compounds (PAINS) from screening libraries and for their exclusion in bioassays. J Med Chem. 53(7):2719-40. 2010. PMID: 20131845 NIH Molecular Libraries Probe Production Network [MLPCN] NIH Chemical Genomics Center [NCGC] Structural Genomics Consortium (SGC) NIH Grant: 5U54 MH084681-02
To each well of a 1,536w plate, 2ul of BAZ2B protein (final 50nM) and 1ul biotinylated histone peptide acetylated at Lys14 [b-H3(5-23)K14Ac] (final 50nM) were added in 1x PBS buffer, pH 7.4, containing 0.01% Tween-20, using a nanoliter dispenser. Formation of a protein-peptide complex proceeded at room temperature for 30 min. A Kalypsys pin-tool was employed to transfer 23 nL of library compound solution in DMSO to each well. Following a 30 min incubation of the protein-peptide complex with compounds at room temperature, a mixture of 40 ug/mL each streptavidin-coated donor and nickel chelate acceptor AlphaScreen beads (final 10 ug/mL) were added in a 1ul dispense for a final volume of 4ul. A brief centrifugation followed (1000rpm, 1 min) and were then incubated protected from the light for 20 min at room temperature. Plates were read on an EnVision multilabel plate reader using the 1,536 plate HTS AlphaScreen aperture (excitation time 80 ms, measurement time 240 ms).
With `CCn1cc(NC(=O)Nc2ccc(OC)c(OC)c2)c(C(N)=O)n1`, the Potency result is “inactive”.
Still for that read-out and setting: the entry for `COc1cc(-c2noc(-c3ccc(N4CCCC4)c([N+](=O)[O-])c3)n2)cc(OC)c1OC` is “inactive”; for `COc1cc(CNC(=O)c2cc3n(n2)CCCN(Cc2cccc(F)c2)C3=O)cc(OC)c1OC` it is “inactive”.
Same read-out and setting: the figure for `CCN(CC)c1ccc(NS(=O)(=O)c2cc(-c3cc(C)no3)ccc2C)c(C)c1` is 11.2 µM (active); for `COC(=O)CN1C(=O)CSc2ccc(S(=O)(=O)Nc3cc(C)ccc3C)cc21` it is “inactive”.
The same measure, in the same setting: the entry for `Cc1ccc(NC(=O)Nc2sc3nc4n(c(=O)c3c2C)CCC(C)CC4)c(Cl)c1` (centres undefined) is “inactive”.
Turning to `CSc1c(SCc2ccccc2)cnn(Cc2ccccc2)c1=O`, the Potency entry is “inactive”.
Same read-out and setting: the result for `Cc1ccc2nc(CN3CCN(S(=O)(=O)c4ccc(C)c(C)c4)CC3)oc2c1` reads “inactive”; that for `COc1cc(NC(=O)c2cc(C3CC3)nc3c2c(C)nn3-c2ccccc2)cc(OC)c1`, “inactive”.
Still for that read-out and setting: the entry for `CCN(CCCNC(=O)Cn1ncc2c([nH]c3ccccc32)c1=O)c1cccc(C)c1` is “inactive”.
On the same count and under the same terms, the entry for `Cc1ccccc1CSc1nc2c([nH]c3ccccc32)c(=O)n1C` is “inactive”; for `Cc1c(Br)c([N+](=O)[O-])nn1C(C)C(=O)Nc1nccs1` (centres undefined) it is 79.4 µM (active).
In the case of `CC(NC(=O)c1cc(Sc2ccc(F)cc2F)nc2ccccc12)c1ccccc1` (centres undefined), the Potency result is “inactive”.
The same measure, in the same setting: the result for `CSc1nc(=O)c2c(n1C)NC(=O)CC2c1ccccc1OC(C)C` (centres undefined) reads “inactive”; that for `COCCCn1c(SCC(=O)NC2CCCC2)nnc1-c1ccccc1`, “inactive”.
Still for that read-out and setting: the figure for `Cc1cc(N=Nc2ccc3ccccc3c2)ccc1O` is 28.2 µM (active); for `NC(=O)CSc1nnc(NC(=O)c2ccc3ccccc3c2)s1` it is “inactive”; for `CCCc1cc(=O)n2[nH]c(NCc3ccc(CC)cc3)nc2n1` it is “inactive”.
The same measure, in the same setting: the result for `CCC1=Nc2cc(C(=O)NCC(C)c3ccccc3)ccc2Sc2ccc(C)cc21` (centres undefined) reads “inactive”; that for `Oc1cc2c(cc1O)CN(C(=S)NCCc1ccc(Cl)cc1)CCC2`, 44.7 µM (active).
On to `Cc1ccccc1CN1CCC(CNC(=O)c2cc3ccc4cccnc4c3[nH]2)CC1`, for which the activity change, negative = inhibition is 15.2% [at 57.1 µM].
For `Cc1cccn2c(=O)c(C=O)c(Nc3ccc(S(N)(=O)=O)cc3)nc12`, the Potency result is “inactive”.
Same read-out and setting: the result for `COc1cccc(C2C(C(=O)Nc3ccc(C)cc3C)=C(C)Nc3c(C(=O)Nc4ccccc4)cnn32)c1` (centres undefined) reads “inactive”; that for `CCOc1ccc(CNC(=O)c2cccc(Nc3nc4ccccc4n4nnnc34)c2)cc1OC`, “inactive”; that for `O=C(N/N=C/c1ccccn1)c1cccc(NC(=O)c2ccc(Cl)cc2)c1`, “inactive”.
`CCOC(=O)c1c(-c2ccc(OC)cc2)oc2ccc(OCc3ccc(C(=O)OC)cc3)cc12`: the Potency result is “inactive”.
Turning to `CCOc1cccc(CC(=O)N2CCc3c([nH]c4ccccc34)C2c2ccc(OC)cc2)c1OCC` (centres undefined), the Potency result was “inactive”.
Same read-out and setting: the result for `Cc1ccc(S(=O)(=O)N(Cc2nc(-c3ccc(Cl)cc3)no2)C2CCCCC2)cc1` reads “inactive”.
The same measure, in the same setting: the result for `Cc1ccc(C(=O)NNc2ncnc3ccccc23)cc1` reads 56.2 µM (active); that for `Cc1cccc(C)c1OCC(=O)NC(Cc1c[nH]c2ccccc12)C(=O)O` (centres undefined), “inactive”.
As to `CCOc1ccccc1CNC(=O)Nc1cn(CC(C)C)c(=O)c2ccccc12`, the Potency entry was “inactive”.
Still for that read-out and setting: the result for `Cc1ccccc1CNC(=O)CCc1cn(Cc2ccccc2C)c2ccccc12` reads “inactive”; that for `COc1cccc(C(=O)NCc2ccc3c(c2)CCN3C(=O)c2ccncc2)c1`, “inactive”; that for `O=C(c1cccs1)N(C(=O)c1cccs1)c1ccccn1`, “inactive”.
The same measure, in the same setting: the entry for `CC(C)c1ccc(Cc2nnc(NCCCO)[nH]c2=O)cc1` is “inactive”; for `COc1ccccc1-c1nnc(SCC(N)=O)o1` it is “inactive”; for `Cc1ccccc1NC(=O)c1cc(S(=O)(=O)Nc2cccc(C(=O)O)c2)ccc1Cl` it is “inactive”.
The same measure, in the same setting: the result for `Cc1cc(C(=O)Nc2cccc(C(F)(F)F)c2)c2c(C)nn(-c3cccc(F)c3)c2n1` reads “inactive”.
Take `COc1ccc(Cl)cc1NC(=O)CN(C)CC(=O)Nc1ccc2c(c1)OCO2`: the Potency entry is “inactive”.
Still for that read-out and setting: the result for `CCOc1ccc(C(=O)N2CCN(CCc3ccccn3)CC2)cc1` reads “inactive”; that for `O=C1CCCC(O)=C1N=Nc1ccc2ncsc2c1`, 50.1 µM (active).
On to `COc1cccc(CNC(=O)CCc2nc(-c3ccc(C)cc3)no2)c1`, for which the Potency result was “inactive”.
Still for that read-out and setting: the result for `O=C(Nc1ncccc1O)c1ccc(C(=O)c2ccccc2)cc1` reads “inactive”; that for `COc1ccc(C(=O)Nc2ccc3nc(N4CCCCC4)cc(C)c3c2)cc1OC`, “inactive”.
On the same count and under the same terms, the figure for `CN1/C(=C\C=C2\N=C(c3ccc(F)cc3)OC2=O)C(C)(C)c2ccccc21` is 50.1 µM (active).
Still for that read-out and setting: the result for `COc1c(O)cc2oc(-c3ccc(O)c(O)c3)cc(=O)c2c1O` reads 50.1 µM (active); that for `CC1CCCCN1S(=O)(=O)c1ccc(F)c(C(=O)Nc2ccccc2C(F)(F)F)c1` (centres undefined), “inactive”.
Consider `CCOC(=O)c1ccc(NC(=O)c2ncn(-c3ccccc3)n2)cc1`, for which the Potency entry was “inactive”.
Turning to `O=C(Nc1nc2c(s1)CCCC2)c1ccccc1F`, the Potency entry is “inactive”.
The same measure, in the same setting: the entry for `Cc1ccn2c(=O)nc(SCC(=O)NCc3ccc(F)cc3)nc2c1` is “inactive”; for `Cc1oc(-c2ccccc2F)nc1CN1CCC(C(=O)NCCc2ccc(Cl)cc2)CC1` it is “inactive”.
On the same count and under the same terms, the result for `CCCC(=O)OCC(=O)Nc1cc(Cl)ccc1[N+](=O)[O-]` reads 39.8 µM (active); that for `c1ccc(-c2ccccc2OCCN2CCCCC2)cc1`, 50.1 µM (active).
Still for that read-out and setting: the entry for `Cc1ccc(CCNC(=O)c2ccc3c(c2)nc2n3CCC(C)C2)cc1` (centres undefined) is “inactive”.
As for `O=C(Cc1ccc(Cl)cc1)NCC(c1cccs1)S(=O)(=O)c1ccc(Cl)cc1` (centres undefined), the Potency result was “inactive”.
The same measure, in the same setting: the result for `Cc1ccc(Cl)cc1N(C)C(=O)C1CCCN(c2ncnc3onc(-c4ccc(F)cc4)c23)C1` (centres undefined) reads “inactive”; that for `O=C(Nc1nnc(C2=COCCO2)o1)c1ccc([N+](=O)[O-])s1`, 79.4 µM (active); that for `COc1cccc2sc(NNC(=O)c3nc4ccccc4s3)nc12`, 35.5 µM (active).
Still for that read-out and setting: the result for `COc1ccccc1NC(=O)c1sc2nc(C)c(C(=O)Nc3ccc(Cl)cc3)c(-c3ccc(Br)cc3)c2c1N` reads “inactive”.
Still for that read-out and setting: the result for `Cc1oc2c(C)c3oc(=O)c(CC(=O)N[C@@H](CC(C)C)C(=O)N[C@@H](Cc4ccccc4)C(=O)O)c(C)c3cc2c1C` reads 35.5 µM (active); that for `CC(C)(C)OC(=O)N1CCC(c2c(C(=O)NCCc3ccsc3)cnn2-c2ccc(F)cc2F)CC1`, “inactive”.
As for `COc1ccc(NS(=O)(=O)c2cc(NC(=O)/C=C/c3cc(OC)c(OC)c(OC)c3)ccc2N2CCCCC2)cc1`, the Potency entry was “inactive”.
For the compound `COc1ccc(OC)c(CNC(=O)Cn2nc(C)c3c(C)n(-c4ccccc4)nc3c2=O)c1`, the Potency entry was “inactive”.
Still for that read-out and setting: the entry for `Cc1ccc(Cl)cc1NC(=O)CCC(=O)N1CC(C)Sc2ccccc21` (centres undefined) is “inactive”.
